Among all 53,000 compounds or so, about 900 (1.7%) showed an effect of 50% or more. This is one part of a sample in which strong results are shown more often than they occur.
The compounds below were run on Mycobacterium tuberculosis (assay: Cornell - Phenotypic assay to identify agents that inhibit growth of Mycobacterium tuberculosis). Conditions: 10 mM as filed; unlikely as a test dose.
Type: functional
Set-up: scale not given: direction of the effect not stated beside the values

| SMILES | Percent Effect [%] |
| --- | --- |
| Cc1cnn(C2CN(Cc3nc(-c4cccnc4)no3)C2)c1 | 3.209 |
| Cc1nc2ccnn2c(C)c1CCC(=O)N1CCN2CCCCC2C1 (stereo not drawn) | -1.576 |
| CCCc1nc(N[C@H]2COC[C@@H]2N2CCCCC2)c2cnn(C)c2n1 | 6.118 |
| Cc1cc(NCCCNc2cccnc2)n2nc(C)c(C)c2n1 | 31.25 |
| Cc1ccc(-c2cc(C(F)(F)F)nc(N3CCOCC3)n2)s1 | 4.079 |
| CCCC(=O)N(CCN1CCOCC1)c1nc2c(OC)ccc(C)c2s1.Cl | -1.479 |
| O=S(=O)(c1ccccc1)N1CCC2(CCCN2Cc2cccc(F)c2)C1 (stereo not drawn) | 5.302 |
| O=C(NCCCn1ccnc1)N1CCN(c2cccs2)CC1 | 78.28 |
| Cc1cc(C(=O)N2C[C@@H]3OCCN(CCN4CCCC4)[C@@H]3C2)c(C)o1.O=C(O)C(F)(F)F | -34.44 |
| CCOc1ncccc1NC(=O)N1CCC(n2cncn2)CC1 | 14.59 |
| COc1ccc2c3c1CN(C(=O)N(C)C)CC3=CC(C)(C)CO2 | 89.58 |
| COc1ccccc1CNc1ncc(-c2cc(C)no2)c(C(C)C)n1 | 6.538 |
| CN1CC(=O)N(c2ccsc2)CC12CCN(S(=O)(=O)c1ccccc1)C2.O=C(O)C(F)(F)F (stereo not drawn) | 4.283 |
| Cc1noc(C)c1-c1ccc(C2CCCN2C(=O)c2cnn(C)c2)nc1 (stereo not drawn) | 1.498 |
| COc1ccccc1CNC(=O)CN(C)C(C)c1ccncn1 (stereo not drawn) | 1.408 |
| COc1ccc(-c2nc(CNCCn3cccn3)cs2)cc1 | 49.39 |
| CCc1cc(NCCS(=O)(=O)N(C)C)nc(N2CCOCC2)n1 | 22.77 |
| CN(C)C(=O)CN1CCCC(c2nccnc2-c2cccc(Cl)c2)C1 (stereo not drawn) | 27.94 |
| Cc1n[nH]c(C)c1S(=O)(=O)N1CCC(Oc2cnccn2)CC1 | 6.999 |
| O=C(c1cc(C2CC2)[nH]n1)N1CCN(Cc2ccncc2)CC1 | 8.467 |
| CCNC(c1ccc(C)cc1)c1cccnc1 (stereo not drawn) | -8.954 |

| SMILES | Percent Effect [%] |
| --- | --- |
| COCCN(C)Cc1cn(C)nc1-c1ccc2c(c1)OCCO2 | -52.38 |
| O=C(NCCc1ccc(Cl)s1)N1CCS(=O)(=O)CC1 | 3.625 |
| CCCNC(=O)C(C)N1CCC(C(=O)Nc2cnn(CC)c2)CC1 (stereo not drawn) | -1.052 |
| CCOc1cccc(NC(=O)c2cc(C)on2)n1 | 7.843 |
| Cc1cc(O)cc(=O)n1CCCC(=O)Nc1n[nH]c2cc(Br)ccc12 | 104.6 |
| CN1CCN(c2ncccc2N)CC1 | -43.88 |
| CCOC(=O)C(C)NC(=O)CCSc1ccc(F)cc1 (stereo not drawn) | 72.72 |
| O=C(c1ccc(COc2ccccc2Cl)o1)N1N=CCC1(O)C(F)(F)F (stereo not drawn) | 1.91 |
| CC(=O)Nc1nc(SCc2ccc3c(c2)OCO3)ns1 | 6.348 |
| CCCN(C(=O)c1cnccn1)c1nc2c(s1)CCc1c-2cnn1C | 25.49 |
| Cn1ccnc1CN1CCCN(C(=O)c2ccc3ccccc3c2)CC1 | 4.708 |
| Cc1nc(C)c2c(n1)CCN(Cc1ccco1)CC2 | -0.9283 |
| Cc1ccccc1C(C(=O)NCCSC(C)C)N(C)C (stereo not drawn) | 29.49 |
| Nc1ncc(-c2ccc(C(F)(F)F)cc2)c(C2CCCNC2)n1 (stereo not drawn) | 50.32 |
| CN(C)C(=O)Cc1ccccc1NCc1cc(C#N)ccc1F | 3.977 |
| Cc1ccc(NC(=O)CS(=O)(=O)NC2CCC(C)CC2)nc1 (stereo not drawn) | 59.09 |
| COc1ccc(-c2cnc(N)nc2C2CCCNC2)cc1.Cl (stereo not drawn) | 57.74 |
| Cc1nn(C)c(N2CCOCC2)c1CNC1CCCCNC1=O (stereo not drawn) | -11.46 |
| COc1nccnc1-c1cccc(-c2ccn(CC3COCCO3)n2)c1 (stereo not drawn) | 14.38 |
| CC(C)Cn1nc2ccc(S(=O)(=O)N3CCC(C)CC3)cn2c1=O | 2.551 |
| O=C(NCc1cccnc1)c1nc2c(s1)CCCN2C(=O)C1CC1.O=C(O)C(F)(F)F | 6.625 |

| SMILES | Percent Effect [%] |
| --- | --- |
| Cc1ccc(CN(CCCN(C)C)Cc2cnc(N(C)C)nc2)o1.O=C(O)CC(O)(CC(=O)O)C(=O)O | -2.664 |
| Cc1nc(-c2ccncc2)ncc1C(C)NC(=O)CN1CCOC1=O (stereo not drawn) | -51.46 |
| COCC(=O)NC(c1ccccc1)c1ccc2c(c1)CCCO2 (stereo not drawn) | 34.89 |
| CC(C)C(=O)N1CCC(NCc2c(C(C)C)nn(C)c2N(C)C)CC1 | 31.79 |
| COc1ccccc1C1CC(=O)Nc2c1c(=O)[nH]n2C(C)C (stereo not drawn) | 7.683 |
| Cn1ncc2ccc(C3CCCN(Cc4cccs4)C3)nc21 (stereo not drawn) | -1.871 |
| Cc1cc(C)n(CCCn2cncc2-c2ccc3c(c2)CC(C)N3C)n1.Cl (stereo not drawn) | 63.97 |
| COc1ncc(-c2c(C#N)c(N)nc3c2CCc2[nH]ccc2-3)cn1 | 19.25 |
| CC(C)C(NC(=O)N1CCN(c2ccc(Cl)cc2)CC1)C(=O)NC1CC1 (stereo not drawn) | 93.48 |
| Cc1nnc(C(C)N2CCCN(Cc3ccc(F)cc3)CC2)o1 (stereo not drawn) | 8.155 |
| COC(=O)c1cc(C(=O)N2CCc3ccc(F)cc3C2C)ccn1 (stereo not drawn) | 5.538 |
| CC(C)c1noc(CCNC(=O)N2CCN(c3cccs3)CC2)n1 | 4.976 |
| CS(=O)(=O)c1cnc(N2CCCC2)nc1C1CCN(C(=O)C2CC2)CC1 | 60.16 |
| CC(C)c1cc(C(=O)N2CCN(c3ccncc3)CC2)n(C)n1 | 12.8 |
| Cc1cc(C)n(CC2CN(CC(=O)NC3CCCC3)CCO2)n1 (stereo not drawn) | -7.412 |
| Cc1cnn(CC2CCCN2CCCc2nc3ccccc3o2)c1 (stereo not drawn) | 32.71 |
| c1ccc(CN2CCC(c3nccnc3-n3ccnc3)CC2)cc1 | -13.47 |
| CCc1c(O)nc(SCC(=O)N(CC)CC)n(C(C)CC)c1=O (stereo not drawn) | 4.731 |
| NC(=O)N1CCCN(Cc2cc(F)cc(Br)c2)CC1 | 17.84 |
| CN1CC2(CCCN(Cc3cccc(Oc4ccccc4)c3)C2)OC1=O (stereo not drawn) | 2.197 |
| COCCNC(=O)CN1CCCC1c1c(C)nn(C)c1Cl (stereo not drawn) | -22.86 |

Source: ChEMBL document CHEMBL3988442, “University of Dundee, Small-Polar-MMV Screening Library” (2021)
